Test [1] is described as follows: qHTS of pediatric cancer cell lines to identify multiple opportunities for drug repurposing: Primary screen for DAOY cells (AID 1347090). Also: nearly all actives have a fitted effect of over 55% in size. Also: potency is read from the fitted curve at half-maximal effect.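 As to activity change, negative = cytotoxic: series mostly up to about 46 µM; plate controls were DMSO for no effect and bortezomib for full effect.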 Summed up: (§1)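 Cell viability, CellTiter-Glo luminescence; 500-1,000 cells/well, 8- or 11-point titration, 48 h compound exposure at 37 degrees C, 5% CO2. Controls: DMSO neutral, bortezomib 2.3 µM final as positive.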
Test [2] in a line: qHTS of pediatric cancer cell lines to identify multiple opportunities for drug repurposing: Primary screen for SJ-GBM2 cells (AID 1347091). Also: potency is read from the fitted curve at half-maximal effect.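 As to activity change, negative = cytotoxic: plate controls were DMSO neutral control for no effect and bortezomib for full effect.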 Summed up: as §1
Test [3] in a line: qHTS of pediatric cancer cell lines to identify multiple opportunities for drug repurposing: Primary screen for A673 cells (AID 1347092). Also: nearly all actives have a fitted effect of over 45% in size. Also: potency is read from the fitted curve at half-maximal effect. As to activity change, negative = cytotoxic: % is scaled to controls: 0 for no effect and ±100 for the full control effect. Summed up: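 48 h compound exposure, A673, 500-1,000 cells/well, 37 degrees C/5% CO2. MIPE: 11-point, 0.78 nM-46 µM; NPC: 8-point, 0.59 nM-46 µM (final). Readout CellTiter-Glo luminescence after 15 min RT.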
Test [4] is described as follows: qHTS of pediatric cancer cell lines to identify multiple opportunities for drug repurposing: Primary screen for SK-N-MC cells (AID 1347093). Also: potency is read from the fitted curve at half-maximal effect.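 As to activity change, negative = cytotoxic: series mostly up to about 46 µM; plate controls were DMSO neutral control for no effect and bortezomib for full effect.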 The gist of the method: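 Metabolically active cells were quantified by ATP-dependent luminescence (CellTiter-Glo, 15 min at room temperature) following 48 h treatment. Cells had been plated at 500-1,000 per well and settled for 5 h beforehand.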

A short description of test [5]: qHTS of pediatric cancer cell lines to identify multiple opportunities for drug repurposing: Primary screen for BT-37 cells (AID 1347094). Also: potency is read from the fitted curve at half-maximal effect.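 As to activity change, negative = cytotoxic: series mostly up to about 57 µM; plate controls were DMSO for no effect and bortezomib for full effect.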 Summed up:
(§2)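 Readout: CellTiter-Glo luminescence, 48 h treatment. Controls DMSO (neutral) and bortezomib 2.3 µM final (positive). Potency and efficacy taken from primary-screen concentration-response curves.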

The nature of test [6]: qHTS of pediatric cancer cell lines to identify multiple opportunities for drug repurposing: Primary screen for NB-EBc1 cells (AID 1347095). Also: potency is read from the fitted curve at half-maximal effect.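 As to activity change, negative = cytotoxic: plate controls were DMSO neutral control for no effect and bortezomib for full effect.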 Summed up:
as §2

Test [7] in a line: qHTS of pediatric cancer cell lines to identify multiple opportunities for drug repurposing: Primary screen for U-2 OS cells (AID 1347096). Also: nearly all actives have a fitted effect of over 50% in size. Also: potency is read from the fitted curve at half-maximal effect.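 As to activity change, negative = cytotoxic: plate controls were DMSO wells for no effect and bortezomib positive control wells for full effect.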 Summed up: (§3)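 Cells (500-1,000/well) rested 5 h, then received compounds for 48 h; metabolically active cells were measured by CellTiter-Glo luminescence. Final concentrations spanned up to 46 µM (MIPE, 11-point) or 0.59 nM-46 µM (NPC, 8-point) in primary screens, 11-point in follow-ups.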

A short description of test [8]: qHTS of pediatric cancer cell lines to identify multiple opportunities for drug repurposing: Primary screen for Saos-2 cells (AID 1347097). Also: nearly all actives have a fitted effect of over 40% in size. Also: potency is read from the fitted curve at half-maximal effect. As to activity change, negative = cytotoxic: % is scaled to controls: 0 for no effect and ±100 for the full control effect. The gist of the method: as §2
Test [9] in a line: qHTS of pediatric cancer cell lines to identify multiple opportunities for drug repurposing: Primary screen for SK-N-SH cells (AID 1347098). Also: nearly all actives have a fitted effect of over 65% in size. Also: potency is read from the fitted curve at half-maximal effect. As to activity change, negative = cytotoxic: % is scaled to controls: 0 for no effect and ±100 for the full control effect. Summed up:
as §3

The nature of test [10]: qHTS of pediatric cancer cell lines to identify multiple opportunities for drug repurposing: Primary screen for NB1643 cells (AID 1347099).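 Also: plate controls were DMSO neutral control for no effect and bortezomib positive control for full effect; nearly all actives have a fitted effect of over 50% in size.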 The gist of the method: as §2

The structures appear in SMILES notation. Inconclusive results are not listed. Unmarked numbers belong to inactive results. Calls of active or inactive are those of the source. Calls follow the shape of the dose curve; as a rule, active = well fitted curve in the direction sought with a large enough effect; inconclusive = small, poorly fitted or top-dose-only effect, or another doubt; inactive = no such curve, though single readings can be large; an effect the other way counts as inactive or inconclusive.

On to `CC(O)(P(=O)(O)O)P(=O)(O)O`, for which the Potency result in test [1], in test [2], in test [3], in [4], in [5] and in test [6] was “inactive” each time. The Potency entry in test [7], in test [8], in test [9] and in test [10] was “inactive” throughout.
Regarding `COc1ccc(C2C(=O)c3ccccc3C2=O)cc1`, the Potency result in test [1], in test [2], in test [3], in [4], in test [5] and in test [6] was “inactive” each time. Moreover, the Potency entry in test [7], in [8], in [9] and in [10] was “inactive” each time.
Take `Cc1ccc(Nc2c(F)cccc2Cl)c(CC(=O)O)c1`: the Potency result in test [1], in test [2], in test [3], in test [4], in test [5] and in [6] was “inactive” in each case. In addition, the Potency entry in test [7], in [8], in [9] and in test [10] was “inactive” each time.
Turning to `NCCC(O)(P(=O)(O)O)P(=O)(O)O`, the Potency entry in [1], in [2], in test [3], in [4], in test [5] and in test [6] was “inactive” in each case. Besides, the Potency result in [7], in [8], in [9] and in test [10] was “inactive” each time.
Regarding `NC[C@H]1O[C@H](O[C@H]2[C@H](O[C@@H]3O[C@H](CO)[C@@H](O)[C@H]3O)C(O)[C@H](N)C[C@@H]2N)[C@H](N)[C@@H](O)[C@@H]1O` (stereo not given in full), the activity change, negative = cytotoxic in test [1] is 6.37% [at 9.22 µM]; in test [2], 15.5% [at 9.22 µM]; in test [3], -0.207% [at 9.22 µM]; in test [4], -3.87% [at 9.22 µM]; in test [5], 10.7% [at 11.5 µM]; in test [6], 28.9% [at 9.22 µM]. In addition, the activity change, negative = cytotoxic in test [7] was 11.5% [at 9.22 µM]; in [8] it was -4.84% [at 9.22 µM]; in test [9], 19.9% [at 11.4 µM]; in [10] it was 0% [at 9.22 µM].
Regarding `O=C1c2ccccc2C(=O)C1c1ccccc1`, the Potency result in [1], in test [2], in test [3], in test [4], in [5] and in [6] was “inactive” throughout. Also, the Potency result in test [7], in [8], in [9] and in test [10] was “inactive” throughout.
As to `C[C@H](O)C(=O)Nc1c(I)c(C(=O)NC(CO)CO)c(I)c(C(=O)NC(CO)CO)c1I`, the Potency entry in test [1], in [2], in [3], in test [4], in test [5] and in test [6] was “inactive” in each case. For the same compound, the Potency entry in test [7], in test [8], in [9] and in [10] was “inactive” in each case.
As for `CC(C)(C)NC(=O)[C@@H]1CN(Cc2cccnc2)CCN1C[C@@H](O)C[C@@H](Cc1ccccc1)C(=O)N[C@H]1c2ccccc2C[C@H]1O`, the Potency result in [1], in test [2], in [3], in test [4], in test [5] and in test [6] was “inactive” each time. The Potency entry in [7], in test [8], in test [9] and in test [10] was “inactive” throughout.
Take `O=C(O)CNC(=O)c1ccccc1`: the Potency result in [1], in test [2], in [3], in [4], in test [5] and in test [6] was “inactive” each time. The Potency result in test [7], in test [8], in test [9] and in [10] was “inactive” in each case.
Consider `COc1cc(/C=C/C(=O)O[C@H]2CC[C@]34C[C@]35CC[C@]3(C)[C@@H]([C@H](C)CCC=C(C)C)CC[C@@]3(C)[C@@H]5CC[C@H]4C2(C)C)ccc1O`, for which the Potency entry in test [1], in test [2], in test [3], in test [4], in test [5] and in [6] was “inactive” in each case. The Potency entry in test [7], in test [8], in test [9] and in test [10] was “inactive” each time.
For `CC(C)(CO)[C@@H](O)C(=O)NCCCO`, the Potency entry in [1], in test [2], in [3], in test [4], in test [5] and in [6] was “inactive” in each case. The Potency entry in test [7], in [8], in test [9] and in [10] was “inactive” in each case.
`CCCCC1=NC2(CCCC2)C(=O)N1Cc1ccc(-c2ccccc2-c2nn[nH]n2)cc1`: the Potency entry in test [1], in test [2], in test [3], in test [4], in test [5] and in test [6] was “inactive” in each case. Moreover, the Potency entry in [7], in test [8], in test [9] and in test [10] was “inactive” throughout.
`NC(=O)CC[C@@H]1NC(=O)[C@H](Cc2ccccc2)NC(=O)[C@H](Cc2ccc(O)cc2)NC(=O)CCSSC[C@@H](C(=O)N2CCC[C@H]2C(=O)N[C@@H](CCCN=C(N)N)C(=O)NCC(N)=O)NC(=O)[C@H](CC(N)=O)NC1=O`: the Potency result in test [1], in [2], in test [3], in test [4], in test [5] and in test [6] was “inactive” in each case. Moreover, the Potency entry in [7], in test [8], in test [9] and in test [10] was “inactive” in each case.
In the case of `CCC(C(=O)OCCN(CC)CC)c1ccccc1` (stereo not given), the Potency entry in test [1], in test [2], in [3], in [5], in [6] and in test [7] was “inactive” each time. In addition, the Potency result in [8], in test [9] and in [10] was “inactive” throughout. Moreover, the Potency in [4] is 23.7 µM (active).
As to `CCCCC(CC)CN=C(N)NC(N)=NCCCCCCN=C(N)NC(N)=NCC(CC)CCCC` (stereo not given), the Potency in [1] is 8.41 µM (active); in test [2], 1.06 µM (active); in test [3] it was 1.68 µM (active); in test [4], 5.31 µM (active); in test [5] it was 9.78 µM (active); in test [6], 10.6 µM (active). For the same compound, the values for the Potency in test [7], in test [8] and in test [9] were 21.1 µM (active), 9.44 µM (active) and 4.33 µM (active), respectively.
`CC1(C)O[C@@H]2C[C@H]3[C@@H]4C[C@H](F)C5=CC(=O)CC[C@]5(C)[C@H]4[C@@H](O)C[C@]3(C)[C@]2(C(=O)CO)O1`: the Potency result in test [1], in test [2], in test [3], in test [4], in [5] and in [6] was “inactive” each time. Also, the Potency result in [7], in test [8], in [9] and in test [10] was “inactive” in each case.
As to `c1ccc(CNCCNCc2ccccc2)cc1`, the Potency entry in [1], in [2], in test [3], in test [4], in [5] and in test [6] was “inactive” in each case. Moreover, the Potency result in [7], in [8], in test [9] and in test [10] was “inactive” throughout.
For the compound `CNC(=O)CN(CCN(CCN(CC(=O)[O-])CC(=O)NC)CC(=O)[O-])CC(=O)[O-].O.[Gd+3]`, the Potency entry in [1], in test [2], in test [3], in [4], in [5] and in test [6] was “inactive” in each case. The Potency entry in test [7], in [8], in test [9] and in [10] was “inactive” throughout.
With `CN(C(=O)CN(CCO)CC(=O)N(C)C(C)(C)Cc1ccccc1)C(C)(C)Cc1ccccc1`, in test [1], the Potency entry was “inactive”.
`CCOC(=O)c1cccc(N)c1`: the Potency result in test [1], in test [2], in test [3], in [4], in [5] and in test [6] was “inactive” throughout. The Potency entry in test [7], in test [8], in [9] and in test [10] was “inactive” each time.
For `C[C@H]1[C@H](NC(=O)/C(=N/OC(C)(C)C(=O)O)c2csc(N)n2)C(=O)N1S(=O)(=O)O` (stereo in doubt), the Potency result in test [1], in test [2], in test [3], in test [4], in test [5] and in test [6] was “inactive” each time. For the same compound, the Potency result in test [7], in test [8], in test [9] and in test [10] was “inactive” in each case.
